Inconclusive results are not listed. Active and inactive are the calls of the source. The call rests on the fitted dose curve; in most records, active means well fitted inhibition curve with a large enough effect; inconclusive means small, poorly fitted or top-dose-only effect; inactive means flat fitted curve, though single readings scatter.
Experiments:
Assay in all cases: qHTS profiling for inhibitors of Plasmodium falciparum proliferation (AID 504749); further: nearly all actives have a fitted effect of over 60% in size
CP256 = conditions: P. falciparum in erythrocytes, SYBR Green DNA, 72 h; series mostly up to 12.8 µM
Summary of the method: (§1)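 P. falciparum-infected erythrocytes (0.3% parasitemia, 2.5% hematocrit) incubated with compound 72 h at 37 C, 5% CO2. Parasite DNA detected by SYBR Green after lysis, overnight at room temperature; normalised to 0.29 uM artemisinin and DMSO.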

CP260 = conditions: P. falciparum in erythrocytes, SYBR Green DNA, 72 h; series mostly up to 12.8 µM
Summary of the method: as §1

CP262 = conditions: P. falciparum in erythrocytes, SYBR Green DNA, 72 h; series mostly up to 12.8 µM
Summary of the method: as §1

CP265 = conditions: P. falciparum in erythrocytes, SYBR Green DNA, 72 h; series mostly up to 12.8 µM
Summary of the method: as §1

CP266 = conditions: P. falciparum in erythrocytes, SYBR Green DNA, 72 h; series mostly up to 28.7 µM
Summary of the method: as §1

CP268 = conditions: P. falciparum in erythrocytes, SYBR Green DNA, 72 h; series mostly up to 12.8 µM
Summary of the method: as §1

CP269 = conditions: P. falciparum in erythrocytes, SYBR Green DNA, 72 h; series mostly up to 12.8 µM
Summary of the method: as §1

CP286 = conditions: P. falciparum in erythrocytes, SYBR Green DNA, 72 h; series mostly up to 12.8 µM
Summary of the method: as §1

CP291 = conditions: P. falciparum in erythrocytes, SYBR Green DNA, 72 h; series mostly up to 12.8 µM
Summary of the method: as §1

CP297 = conditions: P. falciparum in erythrocytes, SYBR Green DNA, 72 h; series mostly up to 12.8 µM
Summary of the method: as §1

CP305 = conditions: P. falciparum in erythrocytes, SYBR Green DNA, 72 h; series mostly up to 12.8 µM
Summary of the method: as §1

CP315 = conditions: P. falciparum in erythrocytes, SYBR Green DNA, 72 h; series mostly up to 12.8 µM
Summary of the method: as §1

CP325 = conditions: P. falciparum in erythrocytes, SYBR Green DNA, 72 h; series mostly up to 12.8 µM
Summary of the method: as §1

CP329 = conditions: P. falciparum in erythrocytes, SYBR Green DNA, 72 h; series mostly up to 12.8 µM
Summary of the method: as §1

CP335 = conditions: P. falciparum in erythrocytes, SYBR Green DNA, 72 h; series mostly up to 12.8 µM
Summary of the method: as §1

DFO2036 = conditions: P. falciparum in erythrocytes, SYBR Green DNA, 72 h; series mostly up to 12.8 µM
Summary of the method: as §1

DIV14 = conditions: P. falciparum in erythrocytes, SYBR Green DNA, 72 h; series mostly up to 12.8 µM
Summary of the method: as §1

DIV17 = conditions: P. falciparum in erythrocytes, SYBR Green DNA, 72 h; series mostly up to 12.8 µM
Summary of the method: as §1

DIV30 = conditions: P. falciparum in erythrocytes, SYBR Green DNA, 72 h; series mostly up to 12.8 µM
Summary of the method: as §1

Dd2 = conditions: P. falciparum in erythrocytes, SYBR Green DNA, 72 h; series mostly up to 12.8 µM
Summary of the method: as §1

ECU = conditions: P. falciparum in erythrocytes, SYBR Green DNA, 72 h; series mostly up to 12.8 µM
Summary of the method: as §1

FAB9 = conditions: P. falciparum in erythrocytes, SYBR Green DNA, 72 h; series mostly up to 12.8 µM
Summary of the method: as §1

GB4 = conditions: P. falciparum in erythrocytes, SYBR Green DNA, 72 h; series mostly up to 12.8 µM
Summary of the method: as §1

HB3 = conditions: P. falciparum in erythrocytes, SYBR Green DNA, 72 h; series mostly up to 12.8 µM
Summary of the method: as §1

ICS = conditions: P. falciparum in erythrocytes, SYBR Green DNA, 72 h; series mostly up to 12.8 µM
Summary of the method: as §1

JCK = conditions: P. falciparum in erythrocytes, SYBR Green DNA, 72 h; series mostly up to 12.8 µM
Summary of the method: as §1

N140 = conditions: P. falciparum in erythrocytes, SYBR Green DNA, 72 h; series mostly up to 12.8 µM
Summary of the method: as §1

P93_24 = conditions: P. falciparum in erythrocytes, SYBR Green DNA, 72 h; series mostly up to 12.8 µM
Summary of the method: as §1

P94_40 = conditions: P. falciparum in erythrocytes, SYBR Green DNA, 72 h; series mostly up to 12.8 µM
Summary of the method: as §1

PAD = conditions: P. falciparum in erythrocytes, SYBR Green DNA, 72 h; series mostly up to 12.8 µM
Summary of the method: as §1

PC15 = conditions: P. falciparum in erythrocytes, SYBR Green DNA, 72 h; series mostly up to 12.8 µM
Summary of the method: as §1

PC26 = conditions: P. falciparum in erythrocytes, SYBR Green DNA, 72 h; series mostly up to 12.8 µM
Summary of the method: as §1

PC49 = conditions: P. falciparum in erythrocytes, SYBR Green DNA, 72 h; series mostly up to 12.8 µM
Summary of the method: as §1

SC27B = conditions: P. falciparum in erythrocytes, SYBR Green DNA, 72 h; series mostly up to 12.8 µM
Summary of the method: as §1

TAB109 = conditions: P. falciparum in erythrocytes, SYBR Green DNA, 72 h; series mostly up to 12.8 µM
Summary of the method: as §1

TAB113 = conditions: P. falciparum in erythrocytes, SYBR Green DNA, 72 h; series mostly up to 12.8 µM
Summary of the method: as §1

TAB165 = conditions: P. falciparum in erythrocytes, SYBR Green DNA, 72 h; series mostly up to 12.8 µM
Summary of the method: as §1

W2 = conditions: P. falciparum in erythrocytes, SYBR Green DNA, 72 h; series mostly up to 12.8 µM
Summary of the method: as §1

Measured: Potency

CN[C@@H](CC(C)C)C(=O)N[C@@H]1C(=O)N[C@H](CC(N)=O)C(=O)N[C@@H]2C(=O)N[C@H]3C(=O)N[C@H](C(=O)N[C@H](C(=O)O)c4cc(O)cc(O)c4-c4cc3ccc4O)[C@H](O)c3ccc(c(Cl)c3)Oc3cc2cc(c3O[C@H]2O[C@@H](CO)[C@@H](O)[C@@H](O)[C@@H]2O[C@@H]2C[C@](C)(N)[C@H](O)[C@H](C)O2)Oc2ccc(cc2Cl)[C@@H]1O
inactive: all assays above

Reference: PubChem BioAssay (NCATS)
